Test results published in PubChem BioAssay AID1379 (National Center for Advancing Translational Sciences (NCATS), 2008).
In all, about 200,000 compounds went through this assay and about 560 (0.28%) were called active. The list comes from a sample in which actives are over-represented; it also holds similar structures and randomly drawn compounds. Unmarked numbers belong to inactive results. Calls follow the shape of the dose curve; as a rule, active = well fitted inhibition curve with a large enough effect; inconclusive = small, poorly fitted or top-dose-only effect; inactive = flat fitted curve, though single readings scatter.

These molecules were tested against Luciferin 4-monooxygenase (Photuris pensylvanica) (UniProt Q27757) (assay: Counterscreen for Luciferase (Kinase-Glo TM) Inhibition). Details: ATP luminescence, 8 min; series mostly up to 38.3 µM; activity change, negative = inhibition: at the top concentration.
Method: NCGC Assay Overview: NIH Molecular Libraries Screening Centers Network [MLSCN] NIH Chemical Genomics Center [NCGC] MLSCN Grant: None Luciferase (Kinase-Glo, Promega Corporation) was assayed for its ability to generate light using ATP and luciferin as substrates. The ATP concentration in the assay (10 uM) was within the linear range of enzyme activity for the assay conditions used.
NCGC Assay Protocol Summary: Four uL of substrate mix (final concentration, 50 mM imidazole pH 7.2, 50 mM KCl, 7 mM MgCl2, 10 uM ATP, 0.01% Tween 20, 0.05% BSA) was dispensed into white 1536 well plates. Twenty-three nL of compound was delivered by a pin tool and 2 uL of luciferase detection mix (Kinase-Glo, Promega)) was added. Following 8-minute incubation at ambient temperature, luminescence was measured by a ViewLux (Perkin Elmer) at 5 seconds exposure/plate.
% is scaled to controls: 0 for no effect and ±100 for the full control effect; potency is read from the fitted curve at half-maximal effect.
Also: nearly all actives have a fitted effect of over 60% in size.

| SMILES | activity change, negative = inhibition | Potency |
| --- | --- | --- |
| c1c2c(cc3sc(N4CCCCC4)nc13)OCCO2 |  | 12.6 µM (active) |
| COc1cc(NC(=O)c2cc([N+](=O)[O-])ccc2Br)ccc1NC(=O)c1ccco1 | 1.81% |  |
| COCCN1C(=O)N[C@@H](CCc2ccccc2)[C@H](C(C)=O)[C@H]1C | -8.66% [at 7.66 µM] |  |
| O=C1C=C(c2ccccc2)CCC1 | -0.266% |  |
| COC(=O)C1=C(C(=O)OC)[C@@H]2N(C)c3ccccc3[C@@]23C[C@@H](C(=O)OC)N(S(=O)(=O)c2ccc(Br)cc2)C3=N1 | -4.44% [at 7.66 µM] |  |
| CCC1C/C(=C/c2cccs2)C(=O)/C(=C/c2cccs2)C1 (stereo not given) | 1.29% |  |
| CC(C)(Oc1ccc(C2CC2(Cl)Cl)cc1)C(=O)O (stereo not given) | -4.29% |  |
| N#Cc1cccc(CS(=O)(=O)c2nnnn2-c2cc(C(F)(F)F)cc(C(F)(F)F)c2)c1 | -0.728% |  |
| COC(=O)N1C(/C=C/C=C/c2ccc(OC)cc2)=Cc2ccccc2C1CC(C)=O (stereo not given) | -3.85% [at 7.66 µM] |  |
| C=CCC(C)(O)c1ccco1 (stereo not given) | 1.24% |  |
| CCCCCCCC/C=C\CCCCCCCC(=O)OC[C@H](CO)OC(C)=O | 2.45% |  |
| COc1ccc2nc(Nc3nc(-c4cc5ccccc5oc4=O)cs3)sc2c1 | -3.49% |  |
| COCCn1c(C)cc(C2=NNC(=Nc3ccc(F)cc3)SC2)c1C | inactive |  |
| COc1ccc(/C=C2\CCc3ccccc3C2=O)c(OC)c1OC | 0.525% |  |
| Cc1cccc([C@H]2[C@@H]3C=CC[C@@H](C)[C@@H]3C(=O)N2Cc2ccccc2)c1 | -0.116% [at 39.9 µM] |  |
| COc1cccc(/C=N\NC(=O)C2=NNC(=O)C2C)c1O (stereo not given) |  | 12.6 µM (active) |
| O=C(NCc1ccco1)O[C@@H]1C(=O)c2cc(Br)ccc2O[C@H]1c1ccc2c(c1)OCO2 | -0.751% |  |
| COC(=O)c1ccc(NCC(=O)c2ccccc2)cc1 |  | 10 µM (active) |
| C=CC(C1=CC(=O)C=CC1=O)c1ccc(O)cc1 (stereo not given) | inactive |  |
| COC(=O)CCCC1=CC2=CC(=O)C(C)(OC(=O)c3cccs3)C(=O)C2=CN1c1ccc(CO)cc1 (stereo not given) | -0.663% [at 7.66 µM] |  |
| CCCCC/C=C\CC1OC1CCCCCCCC(=O)O (stereo not given) | 0.471% |  |
| COc1ccc(-c2nc3c(c4c2C[C@H](c2ccccc2)OC4)CN(C(=O)C2CC2)CC3)c(C)c1 | -7.98% [at 7.66 µM] |  |
| COc1cccc(CC(=O)N2CCc3nc(COc4ccccc4)c4c(c3C2)CO[C@@H](C)C4)c1 | -3.82% [at 7.66 µM] |  |

| SMILES | activity change, negative = inhibition | Potency |
| --- | --- | --- |
| CCCCS(=O)(=O)N1C2=NC(C(=O)OC)=C(C(=O)OC)[C@@H]3N(Cc4ccccc4)c4ccccc4[C@]23C[C@H]1C(=O)OC | -7.24% [at 7.66 µM] |  |
| O=C(O)C1CCCN(CCC=C(c2ccccc2)c2ccccc2)C1 (stereo not given) | -0.135% |  |
| COc1ccc(Cc2nc(-c3ccccn3)no2)cc1OC | 1.94% |  |
| CC1=C2[C@@H](O)[C@H]([C@@H](C)C(=O)NCCC(C)C)CC[C@@]2(C)C=CC1=O | -3.8% |  |
| COc1ccc(NC(=O)c2cccc(NC(=O)c3ccco3)c2)c(OC)c1 | 0.933% |  |
| COC(=O)C1=C(C(=O)OC)[C@@H]2N(C)c3ccccc3[C@@]23C[C@@H](C(=O)OC)N(S(=O)(=O)c2cccs2)C3=N1 | -6.85% [at 7.66 µM] |  |
| Cc1ccc(-c2cn3cc([N+](=O)[O-])ccc3n2)cc1 | -24.6% |  |
| COC(=O)CCCC1=CC2=C(c3ccccc3)C(=O)C(C)(OC(=O)C3CCCC3)C(=O)C2=CN1c1ccc(OC)cc1 (stereo not given) | -10.4% [at 7.66 µM] |  |
| C[C@@H]1C(c2ccc(F)cc2)=NN(c2ccc(Br)cc2)[C@H]1C(=O)N1CCOC1=O | 0.81% [at 39.9 µM] |  |
| C=C(C(C)=O)C(O)c1cccs1 (stereo not given) | 2.74% |  |
| CCN1C(=O)N[C@@H](c2ccccc2)C(C(=O)OC)=C1C | -0.704% [at 7.66 µM] |  |
| C[C@H]1Cc2c(COc3ccccc3)nc3c(c2CO1)CN(C(=O)NCc1ccco1)CC3 | -0.257% [at 7.66 µM] |  |
| COC(=O)CCCC1=CC2=CC(=O)C(C)(OC(=O)c3cccs3)C(=O)C2=CN1CC(C)C (stereo not given) | -3.18% [at 7.66 µM] |  |
| C/C(Nc1ccc2oc(=O)ccc2c1)=C1/C(=O)CC2[C@@H]1C2(C)C (stereo not given in full) | -0.876% |  |
| Cc1ccc(-c2nc3ccccc3[nH]2)cc1N |  | 6.31 µM (active) |
| O=c1c2ccccc2nc2n1C1(CCCCC1)Cc1ccccc1-2 | -4.12% |  |
| O=C1OCCN1C(=O)[C@H]1[C@H](c2ccc(F)cc2)C(c2ccccc2)=NN1c1ccc(Br)cc1 | 2.64% [at 39.9 µM] |  |
| Cc1ccsc1C(=O)OCC(=O)c1cc(C)n(CC2CCCO2)c1C (stereo not given) |  | 12.6 µM (active) |
| COCCN1C=C2C(=O)C(C)(OC(=O)C3CCCC3)C(=O)C=C2C=C1c1ccsc1 (stereo not given) | -8.74% [at 7.66 µM] |  |
| O=C(C[n+]1ccccc1)N/N=C/c1ccc(O)cc1 | 0.75% |  |
| C[C@H]1Cc2c(COc3ccccc3)nc3c(c2CO1)CN(C(=O)Nc1cccc(C#N)c1)CC3 | -0.91% [at 7.66 µM] |  |
| COc1ccc(-c2c(C)cc3oc(=O)cc(-c4ccccc4)c3c2C)cc1C=O | inactive |  |
